According to PubChem BioAssay (EPA / NIEHS):
Records with an inconclusive call do not appear. Activity calls are given as the source filed them. How the source made its calls, unless noted: active means hit-call score of the fitted dose curve at least 0.9, where 1 is the maximum; inactive means score below 0.9.

Key:
[1] = target: Hepatocyte nuclear factor 4-alpha (Homo sapiens) (UniProt P41235); test: ATG_HNF4a_TRANS: Attagene TRANS-FACTORIAL HepG2 Assay for human Hepatocyte Nuclear Factor 4 alpha (HNF4a) (AID 2282982; active means hit-call score of the fitted dose curve at least 0.9, where 1 is the maximum); conditions: HepG2 HNF4a transactivation reporter, mRNA readout
Outline: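 Readout is fluorescent reporter-transcript fragments resolved by capillary electrophoresis after RT-PCR from HepG2 cells dosed for 24 h. Cells carried transfected GAL4-UAS reporter constructs measuring exogenous NR-GAL4 chimera activity; DMSO served as baseline.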

[2] = ATG_M_06_TRANS: Attagene TRANS-FACTORIAL HepG2 Assay for M06 Transcription Factor (Internal Marker) (AID 2282983; active means hit-call score of the fitted dose curve at least 0.9, where 1 is the maximum;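 further: reporter transcript level by RT-PCR then capillary electrophoresis fluorescence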); conditions: HepG2 Attagene TRANS M06 internal marker reporter
Outline: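 After a 24 h chemical treatment of transfected HepG2, RNA underwent DNase I treatment, reverse transcription and reporter-specific PCR; labelled, HpaI-digested products were sized by capillary electrophoresis. Signal increase relative to DMSO defined activity.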

[3] = target: Transcriptional activator Myb (Homo sapiens) (UniProt P10242); test: ATG_Myb_CIS: Attagene CIS-FACTORIAL HepG2 Assay for human Myeloblastosis (Myb) Proto-Oncogene Transcription Factor (AID 2282986); conditions: HepG2 Attagene CIS-FACTORIAL Myb reporter transcription; actives raise or lower the signal
Outline: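 Steps: transfect HepG2 with cis-regulated reporter units; dose with chemical for 24 h; isolate RNA, reverse-transcribe, PCR-amplify and FAM-label reporter sequences; digest with HpaI; resolve by capillary electrophoresis. Activity fitted in both directions relative to DMSO.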

[4] = target: Nuclear respiratory factor 1 (Homo sapiens) (UniProt Q16656); test: ATG_NRF1_CIS: Attagene CIS-FACTORIAL HepG2 Assay for human Nuclear Respiratory Factor 1 (NRF1) Orphan Gene (AID 2282987); conditions: HepG2 NRF1 cis-element reporter, Attagene multiplex; actives raise or lower the signal
Outline: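 Fluorescence intensity of labelled reporter cDNA fragments, resolved by capillary electrophoresis, served as readout for NRF1 cis-element activity. Transiently transfected HepG2 cells were dosed for 24 hours; activity in either direction was fitted against DMSO negative control.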

[5] = ATG_NFI_CIS: Attagene CIS-FACTORIAL HepG2 Assay for human Nuclear Factor I (NFI) (AID 2282989); conditions: HepG2 cis-regulatory reporter, NFI response element transcription; actives raise or lower the signal
Outline: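 Multiplexed cis-reporter system in human HepG2 cells reports native TF activity as reporter mRNA induction 24 h post-dose. Fragments labelled with 6-FAM, HpaI-digested and resolved by capillary electrophoresis; activity fitted both directions versus DMSO.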

[6] = target: Myc proto-oncogene protein (Homo sapiens) (UniProt P01106); test: ATG_Myc_CIS: Attagene CIS-FACTORIAL HepG2 Assay for human Myelocytomatosis (Myc) Proto-Oncogene Transcription Factor (AID 2282990); conditions: HepG2, Attagene cis-reporter transcription factor activity; actives raise or lower the signal
Outline: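 Cells of the HepG2 human liver line bear multiple cis-driven reporter transcription units. Reporter mRNA after 24 h exposure is reverse-transcribed, amplified, labelled and resolved by capillary electrophoresis, with gain- or loss-of-signal fitting relative to DMSO.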

[7] = target: Nuclear receptor subfamily 4 group A member 2 (Homo sapiens) (UniProt P43354); test: ATG_NURR1_TRANS: Attagene TRANS-FACTORIAL HepG2 Assay for human Nuclear Receptor Related Protein 1 (NURR1) (AID 2282985; active means hit-call score of the fitted dose curve at least 0.9, where 1 is the maximum); conditions: HepG2 Attagene TRANS reporter, mRNA readout
Outline: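 Transient transfection of HepG2, human liver cells, with multiple GAL4-UAS reporter transcription units. Cells dosed 24 h, RNA isolated, reverse-transcribed, PCR-amplified, FAM-labelled, HpaI-digested, sized by capillary electrophoresis. DMSO served as negative control.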

[8] = ATG_M_32_TRANS: Attagene TRANS-FACTORIAL HepG2 Assay for M32 Transcription Factor (Internal Marker) (AID 2282984; active means hit-call score of the fitted dose curve at least 0.9, where 1 is the maximum); conditions: HepG2 Attagene TRANS M32 internal marker reporter
Outline: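 Measures reporter mRNA induction in human HepG2 liver cells after 24 h chemical treatment. Transcripts from transiently transfected GAL4-UAS reporter units are amplified, fluorescently labelled and sized by capillary electrophoresis; gain of signal relative to DMSO.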

[9] = ATG_M_61_TRANS: Attagene TRANS-FACTORIAL HepG2 Assay for M61 Transcription Factor (Internal Marker) (AID 2282988); conditions: HepG2 Attagene TRANS M61 internal marker reporter
Description: ATG_TRANS is a cell-based, multiplexed-readout assay that uses HepG2, a human liver cell line, with measurements taken at 24 hours after chemical dosing in a 24-well plate.ATG_M_61_TRANS is one of 30 assay component(s) measured or calculated from the ATG_TRANS assay. It is designed to make measurements of mRNA induction, a form of inducible reporter, as detected with fluorescence intensity signals by Reverse transcription polymerase chain reaction (RT-PCR) and Capillary electrophoresis technology.Data from the assay component ATG_M_61_TRANS was analyzed into 1 assay endpoint. This assay endpoint, ATG_M_61_TRANS, was analyzed in the positive analysis fitting direction relative to DMSO as the negative control and baseline of activity. […] Furthermore, this assay endpoint can be referred to as a secondary readout, because this assay has produced multiple assay endpoints where this one serves a background control function. […]
Human liver HepG2 cells are transiently transfected with multiple reporter transcription units (MRTUs) in 6-well plates using FuGene 6 reagent (Roche; 3 ml FuGene/1 mg DNA). […] A major difference between the CIS and TRANS system is that in CIS activities of endogenous TFs are measured, whereas the TRANS assay evaluates changes in activities of exogenous, chimeric NR-Gal4 proteins. […]

Measured: AC50

Sequence of Nuclear respiratory factor 1 (Homo sapiens) (Q16656 whole entry, looked up, the tested form may be a part): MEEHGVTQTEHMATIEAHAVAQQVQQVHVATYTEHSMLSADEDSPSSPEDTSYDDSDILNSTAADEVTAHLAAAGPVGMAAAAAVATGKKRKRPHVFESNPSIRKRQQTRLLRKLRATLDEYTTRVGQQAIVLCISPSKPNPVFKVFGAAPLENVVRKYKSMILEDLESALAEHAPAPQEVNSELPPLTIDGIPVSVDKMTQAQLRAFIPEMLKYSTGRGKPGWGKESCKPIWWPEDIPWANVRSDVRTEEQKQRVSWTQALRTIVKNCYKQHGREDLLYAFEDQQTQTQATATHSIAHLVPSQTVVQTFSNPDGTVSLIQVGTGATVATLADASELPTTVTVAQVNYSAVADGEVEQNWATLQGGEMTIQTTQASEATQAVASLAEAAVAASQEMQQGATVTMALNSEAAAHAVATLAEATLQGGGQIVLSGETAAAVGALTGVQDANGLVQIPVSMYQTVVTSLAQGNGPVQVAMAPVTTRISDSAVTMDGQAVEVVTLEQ
Sequence of Nuclear receptor subfamily 4 group A member 2 (Homo sapiens) (P43354 whole entry, looked up, the tested form may be a part): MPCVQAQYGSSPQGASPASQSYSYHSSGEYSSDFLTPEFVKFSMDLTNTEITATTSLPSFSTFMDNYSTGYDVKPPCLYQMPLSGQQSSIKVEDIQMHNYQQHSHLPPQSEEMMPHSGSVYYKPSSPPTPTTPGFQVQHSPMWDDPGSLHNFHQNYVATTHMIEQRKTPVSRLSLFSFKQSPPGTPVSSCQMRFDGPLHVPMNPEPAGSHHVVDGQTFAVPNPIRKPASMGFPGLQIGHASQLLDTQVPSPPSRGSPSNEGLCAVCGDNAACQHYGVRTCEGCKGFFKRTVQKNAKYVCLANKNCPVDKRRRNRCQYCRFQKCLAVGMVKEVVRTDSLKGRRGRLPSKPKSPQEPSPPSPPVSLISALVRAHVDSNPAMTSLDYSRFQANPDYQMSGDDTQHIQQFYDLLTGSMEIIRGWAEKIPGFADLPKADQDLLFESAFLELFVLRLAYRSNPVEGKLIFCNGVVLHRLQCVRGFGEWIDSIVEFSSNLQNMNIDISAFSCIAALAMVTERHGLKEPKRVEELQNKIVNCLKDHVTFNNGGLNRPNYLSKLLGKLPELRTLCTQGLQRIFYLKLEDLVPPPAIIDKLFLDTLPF
Sequence of Transcriptional activator Myb (Homo sapiens) (P10242 whole entry, looked up): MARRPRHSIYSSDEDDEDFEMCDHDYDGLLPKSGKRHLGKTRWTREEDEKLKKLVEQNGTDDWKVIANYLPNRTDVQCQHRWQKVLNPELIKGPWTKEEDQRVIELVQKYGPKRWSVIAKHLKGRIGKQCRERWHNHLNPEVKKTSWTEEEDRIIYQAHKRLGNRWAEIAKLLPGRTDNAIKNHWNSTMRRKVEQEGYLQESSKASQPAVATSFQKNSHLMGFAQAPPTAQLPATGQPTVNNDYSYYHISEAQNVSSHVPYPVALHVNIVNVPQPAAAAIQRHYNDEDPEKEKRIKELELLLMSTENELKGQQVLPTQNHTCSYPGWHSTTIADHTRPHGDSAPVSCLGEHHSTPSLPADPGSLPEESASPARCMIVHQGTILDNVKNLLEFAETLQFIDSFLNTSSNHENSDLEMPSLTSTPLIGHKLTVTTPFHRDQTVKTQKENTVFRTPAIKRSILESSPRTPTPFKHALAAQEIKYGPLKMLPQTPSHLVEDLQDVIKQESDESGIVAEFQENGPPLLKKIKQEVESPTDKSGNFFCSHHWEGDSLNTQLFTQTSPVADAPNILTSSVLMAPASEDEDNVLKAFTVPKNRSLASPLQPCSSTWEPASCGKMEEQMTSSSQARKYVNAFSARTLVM
Sequence of Myc proto-oncogene protein (Homo sapiens) (P01106 whole entry, looked up): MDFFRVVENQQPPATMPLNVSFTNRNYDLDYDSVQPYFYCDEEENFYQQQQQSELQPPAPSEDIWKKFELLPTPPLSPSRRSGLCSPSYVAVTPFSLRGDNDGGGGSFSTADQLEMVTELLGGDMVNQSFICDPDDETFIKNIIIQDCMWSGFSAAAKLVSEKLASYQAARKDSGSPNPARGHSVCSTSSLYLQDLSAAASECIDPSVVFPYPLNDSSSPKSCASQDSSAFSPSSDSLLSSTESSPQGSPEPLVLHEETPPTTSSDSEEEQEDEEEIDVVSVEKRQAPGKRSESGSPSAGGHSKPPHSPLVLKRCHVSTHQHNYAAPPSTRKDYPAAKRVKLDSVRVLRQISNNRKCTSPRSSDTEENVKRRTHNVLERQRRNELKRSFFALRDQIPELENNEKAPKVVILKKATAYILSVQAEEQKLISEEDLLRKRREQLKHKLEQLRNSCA
Sequence of Hepatocyte nuclear factor 4-alpha (Homo sapiens) (P41235 whole entry, looked up, the tested form may be a part): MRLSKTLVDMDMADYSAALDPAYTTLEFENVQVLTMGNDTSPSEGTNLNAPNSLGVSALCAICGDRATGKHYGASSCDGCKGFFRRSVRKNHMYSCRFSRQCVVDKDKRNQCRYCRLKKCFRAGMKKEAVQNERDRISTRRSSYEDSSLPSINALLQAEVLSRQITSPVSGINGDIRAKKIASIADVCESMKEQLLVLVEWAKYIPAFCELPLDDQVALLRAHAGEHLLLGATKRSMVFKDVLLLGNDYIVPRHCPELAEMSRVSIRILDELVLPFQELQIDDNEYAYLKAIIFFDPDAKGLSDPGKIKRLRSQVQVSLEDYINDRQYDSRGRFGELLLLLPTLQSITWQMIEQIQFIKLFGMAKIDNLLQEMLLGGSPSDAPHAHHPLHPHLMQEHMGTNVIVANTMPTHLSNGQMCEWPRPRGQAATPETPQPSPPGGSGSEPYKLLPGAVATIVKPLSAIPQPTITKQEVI

CCOC=O
not listed: [7] | [8] | [9]
inactive: all other assays above

CCC1CO1 (centres undefined)
not listed: [8] | [9]
inactive: all other assays above

Cc1cccc2c1ccc1ccccc12
not listed: [2] | [9]
inactive: all other assays above

O=S(=O)(O)C(F)(F)C(F)(F)C(F)(F)C(F)(F)C(F)(F)C(F)(F)C(F)(F)C(F)(F)C(F)(F)C(F)(F)F
not listed: [9]
inactive: all other assays above

O=C(c1cc(O)c(O)c(O)c1)c1ccc(O)c(O)c1O
not listed: [9]
inactive: all other assays above

CCCCc1ccc2ccccc2c1S(=O)(=O)O
not listed: [7] | [9]
inactive: all other assays above

CCCCC(CC)C(=O)O (centres undefined)
not listed: [7] | [9]
inactive: all other assays above

O=S(=O)(O)c1ccc2cc(O)ccc2c1
not listed: [7] | [9]
inactive: all other assays above

Clc1ccc2c(Cl)ccnc2c1
not listed: [7] | [9]
inactive: all other assays above

COC(=O)C(F)(F)C(F)(F)C(F)(F)C(F)(F)C(F)(F)F
not listed: [5] | [7] | [9]
inactive: all other assays above

Clc1ccc(Nc2nnc(Cc3ccncc3)c3ccccc23)cc1
inactive: [1] | [8] | [3] | [4] | [6]

Cc1ccc(C(=O)c2ccccc2)cc1
not listed: [2] | [9]
inactive: all other assays above

Cc1cncc(C)c1
inactive: [1] | [3] | [4] | [5] | [6]

OCC(F)(F)C(F)(F)C(F)(F)C(F)(F)C(F)(F)C(F)(F)C(F)(F)C(F)(F)C(F)(F)C(F)(F)C(F)(F)F
not listed: [7] | [9]
inactive: all other assays above

CCC(=O)O
not listed: [5] | [9]
inactive: all other assays above

C=CC(=O)OCC(CO)(COCC(COC(=O)C=C)(COC(=O)C=C)COC(=O)C=C)COC(=O)C=C
active: [3] 7.52 µM | [4] 14.9 µM
not listed: [7] | [9]
inactive: all other assays above

Cc1ccc(S(=O)(=O)O)cc1
not listed: [9]
inactive: all other assays above

COC(O)c1ccccc1 (centres undefined)
not listed: [7] | [9]
inactive: all other assays above

C=CCOCC(CO)(CO)CO
not listed: [9]
inactive: all other assays above

Nc1ccc(O)c(C(=O)O)c1
not listed: [2] | [5] | [9]
inactive: all other assays above

CN(CCO)S(=O)(=O)C(F)(F)C(F)(F)C(F)(F)C(F)(F)C(F)(F)C(F)(F)C(F)(F)C(F)(F)F
not listed: [8] | [9]
inactive: all other assays above

CCCCCC(C)OC(=O)COc1ccc(Cl)c2cccnc12 (centres undefined)
inactive: [1] | [2] | [3] | [4] | [6]

COC(=O)CC(C(C)=O)C(=O)OC (centres undefined)
not listed: [7] | [8] | [9]
inactive: all other assays above

O=C(NCc1ncc(C(F)(F)F)cc1Cl)c1c(Cl)cccc1Cl
not listed: [5] | [7] | [9]
inactive: all other assays above

CCOC(OCC)C(=O)c1ccccc1
not listed: [2] | [9]
inactive: all other assays above

O=P(O)(O)CCC(F)(F)C(F)(F)C(F)(F)C(F)(F)C(F)(F)C(F)(F)F
not listed: [7] | [9]
inactive: all other assays above

CCCCCc1ccc(O)cc1
not listed: [8] | [9]
inactive: all other assays above

CC[N+](CC)(CC)Cc1ccccc1
not listed: [5] | [7] | [9]
inactive: all other assays above

C/C=C/C(=O)C1=C(C)CCCC1(C)C
active: [1] 159 µM | [5] 65.1 µM
not listed: [7] | [9]
inactive: all other assays above

CCCCCCCCCCCC(=O)NCCCN(C)C
active: [5] 17.1 µM
inactive: [3] | [4] | [6]

FC(F)=C(F)C(F)(F)C(F)(F)C(F)(F)C(F)F
inactive: [8] | [3] | [4] | [5] | [6]

CCC(C)c1ccccc1O (centres undefined)
not listed: [1] | [8] | [9]
inactive: all other assays above

O=C(CCCN1CCC(O)(c2ccc(Cl)cc2)CC1)c1ccc(F)cc1
inactive: [3] | [6]

FC(F)(F)C1(F)C(F)(F)C(F)(F)C(F)(F)C1(F)F
inactive: [8] | [3] | [4] | [5] | [6]

CCCCCCCCC1CCC(=O)O1 (centres undefined)
not listed: [1] | [7] | [9]
inactive: all other assays above

CCOC(=O)c1nc(C(Cl)(Cl)Cl)n(-c2ccc(Cl)cc2Cl)n1
active: [8] 100 µM | [7] 66 µM | [6] 24.5 µM
inactive: [3] | [4] | [9] | [5]

Oc1cc2ccccc2cc1O
inactive: [1] | [3] | [4] | [5] | [6]

O=C(O)c1cccc(C(=O)O)n1
not listed: [1] | [7] | [9]
inactive: all other assays above

NCc1cccc(CN)c1
not listed: [1] | [5] | [9]
inactive: all other assays above

O=C(C=C(O)C(F)(F)F)C(F)(F)F
inactive: [8] | [3] | [4] | [5] | [6]

CCCCCCC(C)(C)C(=O)O
not listed: [1] | [7] | [9]
inactive: all other assays above

COc1cccc(O)c1
not listed: [1] | [7] | [9]
inactive: all other assays above

FC1(F)C=CC(F)(F)C1(F)F
inactive: [7] | [3] | [4] | [5] | [6]

CC(=O)Nc1ccc(O)cc1
inactive: [2] | [8] | [3] | [6]

O=S(=O)(c1ccc(OCc2ccccc2)cc1)c1ccccc1O
inactive: [2] | [8] | [4] | [6]
active: [3] 33.4 µM | [5] 33.4 µM

N=C(N)c1ccc(OCCCCCOc2ccc(C(=N)N)cc2)cc1
inactive: [2] | [3] | [4] | [6]

c1cc[nH]c1
inactive: [2] | [3] | [4] | [5] | [6]

CC(C)c1c(C(=O)Nc2ccccc2)c(-c2ccccc2)c(-c2ccc(F)cc2)n1CC[C@@H](O)C[C@@H](O)CC(=O)O
inactive: [2] | [8] | [3] | [6]

c1cc2cccc3c4cccc5cccc(c(c1)c23)c54
inactive: [2] | [3] | [4] | [5] | [6]

Cc1ccc(C)c(S(=O)(=O)O)c1
not listed: [1] | [7] | [9]
inactive: all other assays above

FC(F)(F)C1(F)C(F)(F)C(F)(F)C(F)(F)C(F)(C(F)(F)F)C1(F)F (centres undefined)
not listed: [1] | [7] | [9]
inactive: all other assays above

O=C1OC(=O)c2cc(-c3ccc4c(c3)C(=O)OC4=O)ccc21
inactive: [8] | [3] | [4] | [5] | [6]

CCCCCCCCCC=CCC1CC(=O)OC1=O (centres undefined)
inactive: [2] | [3] | [4] | [5] | [6]

CCc1ccccc1O
inactive: [8] | [3] | [4] | [5] | [6]

CC(C)(C)c1ccc(CCC=O)cc1
not listed: [1] | [2] | [9]
inactive: all other assays above

CCN(CCC#N)c1ccccc1
not listed: [1] | [7] | [9]
inactive: all other assays above

CCN(CC)CC
not listed: [1] | [5] | [9]
inactive: all other assays above

NC(C(F)(F)F)C(F)(F)F
not listed: [1] | [7] | [9]
inactive: all other assays above

FCOC(C(F)(F)F)C(F)(F)F
inactive: [3] | [4] | [5] | [6]

CCCCC(CC)C(=O)OCCOCCOCCOCCOC(=O)C(CC)CCCC (centres undefined)
not listed: [1] | [5] | [9]
inactive: all other assays above

Cc1ccccc1OCC(=O)O
active: [3] 164 µM
inactive: [8] | [4] | [5] | [6]

Cc1ccccc1C(OCCN(C)C)c1ccccc1 (centres undefined)
not listed: [1] | [9]
inactive: all other assays above

CCCCC=O
inactive: [2] | [3] | [4] | [5] | [6]

C=CC(=O)OCCC(F)(F)C(F)(F)C(F)(F)C(F)(F)C(F)(F)C(F)(F)F
not listed: [1] | [8] | [9]
inactive: all other assays above

NCCN
inactive: [8] | [7] | [3] | [4] | [6]

Cn1sccc1=O
inactive: [8] | [3]
active: [4] 170 µM | [6] 187 µM

CCCCCCCC(OC)OC
inactive: [2] | [3] | [4] | [6]
